# Bioassay records deposited in PubChem by The Scripps Research Institute Molecular Screening Center.
# MITF primary: MITF inhibitors, primary screen, biochemical, AlphaScreen, human; Microphthalmia-associated transcription factor (Homo sapiens), O75030; inhibition, % at 2.6 µM; actives 0.91% (n = 650,000); AID 1259374, 2018; AlphaScreen MITF homodimerization, bead proximity signal; in the data active = inhibition above about 50%
# Target sequence (O75030 whole entry, looked up): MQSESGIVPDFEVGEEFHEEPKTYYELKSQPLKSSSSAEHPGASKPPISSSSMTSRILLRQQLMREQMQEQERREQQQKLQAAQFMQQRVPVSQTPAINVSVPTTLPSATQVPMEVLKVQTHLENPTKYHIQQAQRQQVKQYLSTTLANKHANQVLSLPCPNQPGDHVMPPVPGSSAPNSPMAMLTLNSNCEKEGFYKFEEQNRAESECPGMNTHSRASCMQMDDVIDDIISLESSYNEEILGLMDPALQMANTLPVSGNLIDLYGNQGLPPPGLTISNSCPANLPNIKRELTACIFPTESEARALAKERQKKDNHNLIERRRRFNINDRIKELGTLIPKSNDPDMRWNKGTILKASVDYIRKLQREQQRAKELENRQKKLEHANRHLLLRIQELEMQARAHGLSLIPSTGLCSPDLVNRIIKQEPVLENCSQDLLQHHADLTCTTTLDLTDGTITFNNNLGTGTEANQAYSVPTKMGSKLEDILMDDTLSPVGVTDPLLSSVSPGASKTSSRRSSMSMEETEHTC
# TEAD-YAP block: TEAD-YAP interaction inhibition, primary screen, TEAD-YAP interaction inhibitor project, luminescence, HEK-TIYL cells | TEAD-Gal4/YAP UAS-luciferase luminescence | inhibition, % at 9.12 µM | actives 1.4% (n = 640,000); in the data active = inhibition above about 32%
# FBW7 act: FBW7 E3 ligase activators, primary screen, biochemical, AlphaScreen, human; AlphaScreen FBW7–phospho-cyclin E peptide binding, activator screen; normalized activity (activation), % at 26.1 µM; actives 0.13% (n = 650,000); in the data active = normalized activity above about 1.9%;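 note: purified mutant Fbw7 with reduced substrate affinity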
# GPR151 activ: activators of human GPR151, primary screen, cell-based, PathHunter beta-arrestin, luminescence; actives 1% (n = 650,000); G-protein coupled receptor 151 (Homo sapiens), Q8TDV0; activation, % at 11.2 µM; PathHunter beta-arrestin GPR151 cells; AID 1508602, 2020; in the data active = activation above about 4.9%
# GPR151 confirm: GPR151 activators, triplicate retest, confirmation, cell-based, PathHunter beta-arrestin, luminescence; shares compounds with GPR151 activ; GPR151 PathHunter beta-arrestin cells, 90 min; % of EA-reagent control over plate median; activation, % at 11.2 µM; 6,700 tested, under 10 active;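 active = mean percent activation across replicates above the confirmation screen cutoff of 4.91%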
# GPR119 counter: GPR119 activators in beta-arrestin cells, counter-screen for GPR151 activator project, cell-based, PathHunter beta-arrestin, luminescence, triplicate; shares compounds with GPR151 activ; 90 min; 0 = compound-well median, 100 = enzyme-acceptor control; activation, % at 11.2 µM; actives 0.3% (n = 6,700); AID 1508611, 2020;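 active = mean percent activation in the counterscreen above 29.09%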;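 note: counterscreen on off-target GPR119 to flag nonselective hits from the GPR151 activator screen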
# A number is an active result; 0 = inactive; - = not tested or not shown; ! = not active in a repeat. In the library only some 3.4% were active in any assay of this set; here they are far more common.
SMILES,MITF primary,TEAD-YAP block,FBW7 act,GPR151 activ,GPR151 confirm,GPR119 counter
CC(=O)Nc1ccc(N(C)C(C)=O)cc1,0,0,0,0,-,-
Cc1c(S(=O)(=O)N2CCN(c3ccccc3)CC2)c(=O)n(C)c(=O)n1C,0,0,0,8.2,0,0
COC(=O)c1sc2cc([N+](=O)[O-])cc(Sc3ccccc3)c2c1-n1cccc1,0,0,0,5.7,0,0
COC(=O)c1c(NC(=O)COc2cccc(C)c2C)sc(C)c1C,0,0,0,0,-,-
CC(C)(C)OC(=O)COn1ccc2ccc(S(C)(=O)=O)cc21,0,0,0,0,-,-
CC(C)CC(=O)NS(=O)(=O)c1ccc(NC(=O)c2ccccc2Cl)cc1,0,0,0,5.1,0,0
Cc1nc(-c2ccc(S(=O)(=O)N3CCOCC3)cc2)cs1,0,0,0,8.6,0,0
COc1cc(C(=O)NC2CCCCCCC2)cc(OC)c1OC,0,0,0,0,-,-
COc1ccc(OCCCCOc2ccc([N+](=O)[O-])cc2)cc1,0,0,0,0,-,-
CC1=CC(C)(C)N2C(=O)C3(C(C#N)=C(N)OC4=C3C(=O)CC(C)(C)C4)c3c(C)c(C)cc1c32 (stereo unspecified),0,0,0,9.5,0,0
CC(=O)N[C@H]1[C@H](Oc2cc(C)ccc2C(C)C)O[C@H](CO)[C@@H](O)[C@@H]1O,0,0,0,0,-,-
O=[N+]([O-])c1ccc(CSC2=NCCN2)cc1,0,0,0,7.2,0,0
O=C(Cn1cncn1)N1CCN(c2ncccn2)CC1,0,0,0,7.0,0,0
CCNC(=O)C(=O)N/N=C/c1ccccc1,0,0,0,8.2,0,0
CCn1nc2c3c(C)c(C)sc3nc(C(C)C)n2c1=O,0,0,0,0,-,-
COCCn1c(=NC(=O)c2cccc(OC)c2OC)sc2cc(OC)c(OC)cc21,0,0,0,0,-,-
O=C(O)c1cc2c(=O)[nH]c3ccccc3c2s1,0,0,0,0,-,-
O=C(/C=C/c1c(F)cccc1Cl)NCc1ccncc1,0,0,0,7.2,0,0
COc1ccc(-c2nc(C(=O)N3CCN(C)CC3)sc2-c2ccc(OC)cc2)cc1,0,-,0,6.7!,0,0
CCN(CC(N)=O)S(=O)(=O)c1cc(Cl)ccc1Cl,0,0,0,5.0,0,0
CN1CCN(CC(O)Cn2cc(/C=C/C(=O)c3cccs3)c3ccccc32)CC1 (stereo unspecified),0,0,0,0,-,-
O=C(NCCc1nc(-c2ccc(Cl)cc2)n[nH]1)Nc1ccccc1,0,0,0,0,-,-
Cc1cc(N/N=C\c2ccccc2)nc(-c2ccccc2O)n1,0,0,0,0,-,-
COc1ccccc1C(=O)Nc1nnc(S(=O)(=O)N2CCOCC2)s1,0,0,0,7.9,0,0
NC(=O)c1ccc(-c2ccc(C(=O)Nc3ccc(Oc4ccccc4)cc3)s2)cc1,0,0,0,0,-,-
SMILES,MITF primary,TEAD-YAP block,FBW7 act,GPR151 activ,GPR151 confirm,GPR119 counter
CCN(CC)C(=O)C1CCCN(c2nc(C)cc(Nc3ccc(Oc4ccccc4)cc3)n2)C1 (stereo unspecified),0,0,0,12,0,0
Cc1cccc(C)c1NC(=O)c1cc(-c2ccc(Br)cc2)nc2ccccc12,0,0,0,0,-,-
COc1ccc(NC(=O)C2CC(=O)NC(=Nc3ccc(C)c(C)c3)S2)cc1 (stereo unspecified),0,0,0,0,-,-
O=C(CSc1ccc(Br)cc1)Nc1ccc([N+](=O)[O-])cc1,0,0,0,6.4,0,0
O=[N+]([O-])c1cccc(-c2nc3c4ccccc4nc(SCc4ccc(Cl)cc4)n3n2)c1,0,0,0,0,-,-
O=[N+]([O-])c1ccc(CN2CCC(N3CCCC3)CC2)cc1,0,0,0,0,-,-
CCC(=O)Nc1nc2c(OC)ccc(OC)c2s1,0,0,0,5.0,0,0
COc1ccc(NC(=O)c2ccoc2C)c(OC)c1,0,0,0,6.1,0,0
COc1ccc(S(=O)(=O)CCC(=O)Nc2nc3ccc(C)cc3s2)cc1,0,0,0,0,-,-
O=C(c1ccc(Cl)cc1)N1CCN(c2nc(-c3ccccc3)c3ccccc3n2)CC1,0,0,0,0,-,-
Cn1c(N/N=C\c2cccs2)cc(=O)n(C)c1=O,0,0,0,6.6,0,0
COc1cc(NC(=O)Cn2c(=O)n(C3CCCC3)c(=O)c3ccccc32)cc(OC)c1,0,0,0,0,-,-
CC(=O)NCC1CCCN(c2nc3nonc3nc2N2CCSCC2)C1 (stereo unspecified),0,0,0,5.5,0,0
COc1ccc(NC(=O)c2nnn(Cc3ccccc3)c2N)cc1,0,0,0,8.1,0,0
O=C(Nc1ccccc1[N+](=O)[O-])c1cc(Br)ccc1Cl,0,0,0,5.9,0,0
CC(C)OC(=O)c1ccc(SCC2CCCO2)c([N+](=O)[O-])c1 (stereo unspecified),0,0,0,9.0,0,0
O=C(Nc1cc([N+](=O)[O-])ccc1N1CCOCC1)c1ccccc1,0,0,0,0,-,-
O=C(NC1CC1)c1ccc(-c2nc3ncnc(NCc4nc5ccccc5[nH]4)c3[nH]2)cc1,0,0,0,6.3,0,0
Cc1ccc2nc(Cl)c(C3CC(c4ccc(Br)cc4)=NN3S(C)(=O)=O)cc2c1 (stereo unspecified),0,0,0,5.1,0,0
Cc1ccc2c(c1)-c1c(ssc1=S)C(C)(C)N2C(=O)c1cccnc1,0,0,0,0,-,-
COc1ccc(NC(=O)COc2cccc(C)c2)c([N+](=O)[O-])c1,0,0,0,6.9,0,0
COc1ccc(CN2CCCN(C)CC2)c(OC)c1,0,0,0,0,-,-
O=C(CCCCCn1c(=S)[nH]c2cc3c(cc2c1=O)OCO3)NCc1cccnc1,0,0,0,5.9,0,0
CCN(CC)C(=O)C1CCCN(c2nccc(NCc3cccc(C(F)(F)F)c3)n2)C1 (stereo unspecified),0,0,0,0,-,-
CC(=O)N1CCN(Cc2ccc(Br)s2)CC1,0,0,0,0,-,-
SMILES,MITF primary,TEAD-YAP block,FBW7 act,GPR151 activ,GPR151 confirm,GPR119 counter
COc1c(Cl)cc(C(=O)NCc2ccc3c(c2)OCO3)cc1Cl,0,0,0,5.9,0,0
CC1(C)C(=O)OC(c2ccc(Br)cc2)C2(CCCCC2)C1=O (stereo unspecified),0,0,0,0,-,-
COC(=O)/C(C#N)=C\c1ccc(OCc2cccc(F)c2)c(OC)c1,0,0,0,0,-,-
COCCCNC(=S)NC(=O)c1ccc(Cl)cc1,0,0,0,0,-,-
CCNC(=O)/C(=C\c1ccc(OC)cc1)NC(=O)c1ccc(Br)cc1,0,0,0,5.1,0,0
O=C(CCC1CCCCC1)Nc1nn[nH]n1,0,0,0,7.7,0,0
